Inconclusive results are not listed. The source made the active and inactive calls. Unless noted, calls come from the whole dose curve; as a rule, active = well fitted curve in the direction sought with a large enough effect in the repeat runs; inconclusive = weak or mixed curves; inactive = no such curve, though single readings can be large; an effect the other way counts as inactive or inconclusive.
How the values were obtained:
[1] = A CellTox Green Cytotoxicity Assay to monitor cytotoxicity in HepG2 cells - 0 hour (AID 1224882); note: nearly all actives have a fitted effect of over 35% in size; note: potency is the fitted concentration of half-maximal effect
Outline: (§1)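 First, HepG2 cells (600/well) mixed with reagent were plated; second, after 5 h at 37 C they received compounds via pintool; third, fluorescence was measured at 0 h through 40 h at 8 h intervals.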

[2] = A CellTox Green Cytotoxicity Assay to monitor cytotoxicity in HepG2 cells - 32 hour (AID 1224883); note: nearly all actives have a fitted effect of over 50% in size; note: potency is the fitted concentration of half-maximal effect
Outline: as §1

[3] = qHTS RealTime-Glo MT Cell Viability Assay in HepG2 cells - 16 hour (AID 1224885); note: nearly all actives have a fitted effect of over 50% in size
Outline: (§2)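 Compound treatment began 5 h after plating HepG2 cells (600/well) with NanoLuc luciferase and prosubstrate. Plates stayed at 37 C for 40 h; luminescence was captured at six time points, 0 h through 40 h.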

[4] = qHTS RealTime-Glo MT Cell Viability Assay in HEK293 cells - 8 hour (AID 1224887); note: top concentration of the series differs between compounds; nearly all actives have a fitted effect of over 50% in size
Outline: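 600 HEK293 cells per well, dispensed already mixed with RealTime-Glo MT reagents. Compound dosing came 5 h later. The same wells were read for luminescence at 0, 8, 16, 24, 32 and 40 h of exposure at 37 C.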

[5] = A CellTox Green Cytotoxicity Assay to monitor cytotoxicity in HEK293 cells - 16 hour (AID 1224888); note: nearly all actives have a fitted effect of over 35% in size; note: potency is the fitted concentration of half-maximal effect
Outline: (§3)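 Dead-cell fluorescence measured kinetically: asymmetric cyanine dye, HEK293, 600 cells/well, 5 h settle, 23 nL cpd/DMSO, 37 C, reads 0–40 h every 8 h.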

[6] = qHTS RealTime-Glo MT Cell Viability Assay in HepG2 cells - 0 hour (AID 1224889); note: nearly all actives have a fitted effect of over 50% in size
Outline: as §2

[7] = A CellTox Green Cytotoxicity Assay to monitor cytotoxicity in HepG2 cells - 8 hour (AID 1224890); note: nearly all actives have a fitted effect of over 45% in size; note: potency is the fitted concentration of half-maximal effect
Outline: as §1

[8] = qHTS assay to identify small molecule antagonists of the estrogen receptor alpha (ER-alpha) signaling pathway using the BG1 cell line in the presence of 0.1 nM 17-beta-estradiol - cell viability counter screen (AID 1259241); note: nearly all actives have a fitted effect of over 40% in size
Outline: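 VM7Luc4E2 cells (endogenous ER-alpha, 4×ERE-luciferase), hormone-starved 5 days in charcoal-stripped FBS, were treated with compounds plus 0.1 nM 17beta-estradiol for 22 hr at 37C; viability read in same wells as CellTiter-Fluor live-cell protease fluorescence.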

[9] = qHTS assay to identify small molecule antagonists of the androgen receptor (AR) signaling pathway using the MDA cell line in the presence of 0.5 nM R1881 - cell viability counter screen (AID 1259242); note: nearly all actives have a fitted effect of over 45% in size
Outline: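 qHTS format. MDA-kb2 (MMTV-luc, AR/GR responsive) + cpd + 0.5 nM R1881 final, 16 hr 37C/0% CO2 → CellTiter-Fluor 30 min → fluorescence intensity.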

[10] = biological target: Estrogen receptor (Homo sapiens) (UniProt P03372); experiment: qHTS assay to identify small molecule antagonists of the estrogen receptor alpha (ER-alpha) signaling pathway using the BG1 cell line in the presence of 0.1 nM 17-beta-estradiol (AID 1259244); note: nearly all actives have a fitted effect of over 50% in size
Outline: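 Reporter is a stably transfected luciferase under four estrogen responsive elements in VM7Luc4E2 cells expressing native full-length ER-alpha; inhibition of 0.1 nM (final) 17beta-estradiol-driven signal over 22 h is read by luminescence.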

[11] = qHTS assay to identify small molecule HDAC inhibitors (AID 1259364); note: potency is the fitted concentration of half-maximal effect;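 note: wild-type HCT-116 cells with endogenous class I/II HDAC activity; nearly all actives have a fitted effect of over 45% in size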; for activity change, negative = inhibition: top concentration of the series differs between compounds
Outline: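 Quantitative high-throughput format: overnight-seeded HCT-116 cells got compounds for 2 hr at 37C; HDAC-Glo I/II reagent added, 30 min RT, luminescence measured.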

[12] = qHTS assay to identify small molecule HDAC inhibitors - cell viability counter screen (AID 1259365)
Outline: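 Wild-type HCT-116 cells were seeded at 1,500 per well, incubated overnight at 37 C, then exposed to compounds in DMSO for 2hr. Viability was read by CellTiter-Glo luminescence after 30min at room temperature.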

[13] = qHTS assay to identify small molecule agonists of the sonic hedgehog signaling (Shh) pathway - cell viability counter screen (AID 1259366); note: nearly all actives have a fitted effect of over 50% in size
Outline: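 NIH/3T3-derived 3T3 Gli1-Luc cells (stable Gli1-responsive firefly luciferase reporter) were seeded, rested 4 hr at 37 C/5% CO2, then exposed to compounds in DMSO for 24 hr; viability was read by CellTiter-Fluor fluorescence in the same wells.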

[14] = qHTS assay to identify small molecule antagonists of the sonic hedgehog signaling (Shh) pathway - cell viability counter screen (AID 1259367); note: nearly all actives have a fitted effect of over 55% in size
Outline: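 Cytotoxicity was assessed in parallel with Shh reporter activity by measuring live-cell protease fluorescence (CellTiter-Fluor) in NIH/3T3 cells stably carrying Gli1-Luc, treated with compound under conditioned medium stimulation for 23 hr plus 1 hr reagent incubation.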

[15] = qHTS assay to identify small molecule agonists of the sonic hedgehog signaling (Shh) pathway (AID 1259368; calls by dose curve; note: series mostly up to about 92 µM; nearly all actives have a fitted effect of over 15% in size)
Outline: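 Quantitative high-throughput format using a Gli1-driven firefly luciferase reporter line derived from NIH/3T3 cells. After a 24 hr compound treatment at 37 C and 5% CO2, luminescence reported Gli1 response element activity.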

[16] = qHTS assay to identify small molecule antagonists of the sonic hedgehog signaling (Shh) pathway (AID 1259369; calls by dose curve; note: nearly all actives have a fitted effect of over 45% in size; note: potency is the fitted concentration of half-maximal effect)
Outline: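 Stable Gli1-Luc reporter NIH/3T3 clone; quantitative HTS in stimulated mode with conditioned medium. Luminescence measured after 24hr compound treatment at 37 C.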

[17] = A CellTox Green Cytotoxicity Assay to monitor cytotoxicity in HEK293 cells - 8 hour (AID 1224884); note: nearly all actives have a fitted effect of over 35% in size
Outline: as §3

[18] = qHTS assay to identify small molecule phospholipidosis (PLD) inducers (AID 1259344; active = well fitted curve in the direction sought with a large enough effect; an effect the other way counts as inactive or inconclusive)
Outline: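 Cells (HepG2, 900 per well) attach for 4 h, receive LipidTOX Red and compound together, incubate 24 h at 37 C, are fixed 30 min with paraformaldehyde/Hoechst, then imaged at one site per well.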

[19] = qHTS RealTime-Glo MT Cell Viability Assay in HEK293 cells - 24 hour (AID 1224886)
Outline: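 Quantitative high-throughput screen of the Tox21 10K library in HEK293: cells and RealTime-Glo reagents plated together, compound added at 5 h, luminescence monitored through 40 h at 37 C.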

[20] = biological target: Androgen receptor (Homo sapiens) (UniProt P10275); experiment: qHTS assay to identify small molecule antagonists of the androgen receptor (AR) signaling pathway using the MDA cell line in the presence of 0.5 nM R1881 (AID 1259243); note: nearly all actives have a fitted effect of over 50% in size
Outline: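 Antagonist mode quantitative HTS in MDA-kb2 MMTV-luciferase cells, agonist R1881 at 0.5 nM final, 16 hr exposure at 37C and 0% CO2, luminescent detection.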
% is set by controls: 0 for no effect and ±100 for the full control effect.

Chain of Estrogen receptor (Homo sapiens) (P03372 whole entry, looked up): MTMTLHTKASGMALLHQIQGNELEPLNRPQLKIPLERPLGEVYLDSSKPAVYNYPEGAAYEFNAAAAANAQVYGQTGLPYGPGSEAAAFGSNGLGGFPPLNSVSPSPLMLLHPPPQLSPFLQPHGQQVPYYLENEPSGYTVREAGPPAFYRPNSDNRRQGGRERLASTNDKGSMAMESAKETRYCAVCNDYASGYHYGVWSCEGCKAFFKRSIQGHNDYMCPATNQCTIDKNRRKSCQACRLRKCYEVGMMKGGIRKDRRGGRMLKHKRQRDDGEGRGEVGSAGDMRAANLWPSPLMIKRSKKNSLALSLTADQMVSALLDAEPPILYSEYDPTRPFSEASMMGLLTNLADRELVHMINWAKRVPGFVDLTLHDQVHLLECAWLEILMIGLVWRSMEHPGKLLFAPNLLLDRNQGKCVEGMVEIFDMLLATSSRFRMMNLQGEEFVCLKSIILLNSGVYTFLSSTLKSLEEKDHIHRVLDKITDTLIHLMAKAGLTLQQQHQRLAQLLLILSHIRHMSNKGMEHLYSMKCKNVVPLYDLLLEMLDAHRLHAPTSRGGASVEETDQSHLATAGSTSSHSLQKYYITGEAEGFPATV
Chain of Androgen receptor (Homo sapiens) (P10275 whole entry, looked up): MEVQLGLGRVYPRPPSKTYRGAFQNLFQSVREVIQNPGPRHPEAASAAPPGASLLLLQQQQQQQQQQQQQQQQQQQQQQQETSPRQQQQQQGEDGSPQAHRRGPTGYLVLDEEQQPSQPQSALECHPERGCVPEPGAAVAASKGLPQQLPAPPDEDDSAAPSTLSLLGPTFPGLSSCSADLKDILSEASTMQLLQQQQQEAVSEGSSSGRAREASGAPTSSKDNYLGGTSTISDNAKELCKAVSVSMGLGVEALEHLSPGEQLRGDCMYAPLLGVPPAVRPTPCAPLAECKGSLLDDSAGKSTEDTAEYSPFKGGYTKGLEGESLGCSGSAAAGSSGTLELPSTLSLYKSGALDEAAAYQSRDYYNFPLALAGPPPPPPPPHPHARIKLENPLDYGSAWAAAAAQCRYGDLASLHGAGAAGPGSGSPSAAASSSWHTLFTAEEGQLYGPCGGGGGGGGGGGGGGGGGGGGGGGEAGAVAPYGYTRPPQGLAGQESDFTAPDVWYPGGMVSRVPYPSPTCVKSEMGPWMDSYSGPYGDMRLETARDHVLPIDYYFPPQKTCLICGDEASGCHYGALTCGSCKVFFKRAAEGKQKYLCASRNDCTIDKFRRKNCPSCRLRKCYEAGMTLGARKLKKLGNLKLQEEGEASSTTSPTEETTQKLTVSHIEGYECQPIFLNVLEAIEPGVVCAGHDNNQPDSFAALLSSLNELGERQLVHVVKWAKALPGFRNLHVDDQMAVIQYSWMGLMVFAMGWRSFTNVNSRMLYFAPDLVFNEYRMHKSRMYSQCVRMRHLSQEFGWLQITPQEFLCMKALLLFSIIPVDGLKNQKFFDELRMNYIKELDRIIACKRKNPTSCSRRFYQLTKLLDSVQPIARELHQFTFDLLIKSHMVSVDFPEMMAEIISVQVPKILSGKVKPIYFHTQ

CC(C)OC(C)C
inactive: Potency [1] | Potency [2] | outcome [3] | Potency [4] | Potency [5] | Potency [6] | Potency [7] | Potency [8] | outcome [9] | Potency [10] | Potency [11] | outcome [12] | Potency [13] | Potency [14] | Potency [15] | Potency [16]

C[C@]12CCC(=O)C=C1CC[C@@H]1[C@@H]2CC[C@@]2(C)[C@H]1CC[C@]2(O)C(=O)CO
inactive: Potency [1] | Potency [2] | Potency [17] | Potency [4] | Potency [5] | Potency [7] | Potency [8] | outcome [9] | Potency [10] | outcome [18] | Potency [11] | outcome [12] | Potency [13] | Potency [14] | Potency [15] | Potency [16]

FC(F)(F)c1ccccc1
inactive: Potency [1] | Potency [2] | outcome [3] | Potency [19] | Potency [4] | Potency [5] | Potency [6] | Potency [7] | Potency [8] | outcome [9] | Potency [10] | Potency [11] | outcome [12] | Potency [13] | Potency [14] | Potency [15] | Potency [16]

C[C@@H]1CN(c2c(F)c(F)c3c(=O)c(C(=O)O)cn(C4CC4)c3c2F)C[C@H](C)N1
inactive: cytotoxicity [1] -1.92% [at 15.8 µM] | cytotoxicity increase [2] -14.8% [at 15.8 µM] | activity change, negative = cytotoxic [3] -2.02% [at 15.8 µM] | activity change, negative = cytotoxicity [19] 9.9% [at 15.8 µM] | activity change, negative = cytotoxicity [4] 0.326% [at 15.8 µM] | activity change [5] 1.09% [at 15.8 µM, hits give high values] | activity change, negative = cytotoxicity [6] -0.832% [at 15.8 µM] | cytotoxicity increase [7] -9.96% [at 15.8 µM] | activity change, negative = cytotoxicity [8] 13.3% [at 19 µM] | viability change, negative = cytotoxic [9] 2.13% [at 19 µM] | Potency [20] | outcome [18] | activity change, negative = inhibition [11] -5.53% [at 19 µM] | activity change, negative = cytotoxicity [12] -3.08% [at 19 µM] | viability change, negative = cytotoxic [13] 6.74% [at 19 µM] | viability change, negative = cytotoxic [14] -0.257% [at 19 µM] | activity change [15] 3.53% [at 18.9 µM, hits give high values] | activity change, negative = inhibition [16] 7.04% [at 19 µM]

CCOC(=O)CS
active: Potency [11] 25 µM | Potency [16] 19.9 µM
inactive: Potency [1] | Potency [2] | outcome [3] | Potency [19] | Potency [4] | Potency [5] | Potency [6] | Potency [7] | Potency [8] | outcome [9] | outcome [12] | Potency [13]

O=C1CCC(C2CCCCC2)CC1
inactive: outcome [3] | Potency [6] | Potency [8] | outcome [9] | Potency [11] | outcome [12] | Potency [13] | Potency [14] | Potency [15] | Potency [16]
active: Potency [1] 38.9 µM | Potency [2] 38.9 µM | Potency [5] 43.6 µM | Potency [7] 27.5 µM

OCc1ccccc1O
inactive: Potency [1] | Potency [2] | outcome [3] | Potency [19] | Potency [5] | Potency [6] | Potency [7] | Potency [8] | outcome [9] | outcome [18] | Potency [11] | outcome [12] | Potency [13] | Potency [14] | Potency [15] | Potency [16]

CCCCOc1cc(C(=O)NCCN(CC)CC)c2ccccc2n1
inactive: Potency [1] | outcome [3] | Potency [5] | Potency [6] | Potency [7] | Potency [8] | outcome [9] | Potency [11] | outcome [12] | Potency [14]
active: Potency [2] 23.9 µM
